Out of some 5,500 compounds screened, about 2,000 (36%) were called active. Inconclusive results (about 18%) are left out. No stated cut-off is given here; in the data, active means normalized growth mostly below about 0.91 (no sharp cut-off); inconclusive means no clear call, values can overlap the other calls; inactive means mostly above about 0.92. The list shows a part of the results.
Experiment: chemical genetic growth profiling, strain panel (AID 1159580);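 further: tested at 20 µM; growth read once vehicle control cultures reached saturation at 30 °C; 1 = growth at the plate median or of vehicle wells; lower values mean less growth of the strain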
Details: S. cerevisiae deletion strains, growth OD

Measured: normalized growth

CC(=O)OCC(=O)[C@@]1(O)CC[C@H]2[C@@H]3CCC4=CC(=O)CC[C@]4(C)[C@H]3C(=O)C[C@@]21C
inactive: locus YAL040C, strain CLN3, hits give low values 0.998 | locus YER002W, strain NOP16, hits give low values 0.991 | locus YGR078C, strain PAC10, hits give low values 1 | locus YNL175C, strain NOP13, hits give low values 0.985 | locus YNL197C, strain WHI3, hits give low values 0.982 | locus YNL224C, strain SQS1, hits give low values 1.01 | locus YOR083W, strain WHI5 (second series), hits give low values 0.976
